Results reported in PubChem BioAssay (NCI).
About 79,000 compounds went through this panel and 15% of them were active in at least one assay; those are over-represented in the sample as a whole. The source made the active and inactive calls. Cut-off read from the data, not from the text of the source: active = growth inhibition above about 70%; inactive = the rest.

What was measured:
[1] = NCI Yeast Anticancer Drug Screen. Data for the rad52 strain (AID 147);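 note: 0% = growth of vehicle-treated control cultures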; settings: S. cerevisiae rad52 mutant growth inhibition, stronger effect = higher value
In short: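 DNA repair-defective yeast; compound exposure; growth scored against vehicle controls.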

[2] = NCI Yeast Anticancer Drug Screen. Data for the wt1 strain (AID 149);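 note: 0% = growth of vehicle-treated wt1 cultures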; settings: S. cerevisiae wt1 strain (SPY 50644) growth inhibition, stronger effect = higher value
In short: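 wt1 yeast, compound-treated; % growth inhibition vs vehicle control.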

[3] = NCI Yeast Anticancer Drug Screen. Data for the mgt1 strain (AID 153); settings: S. cerevisiae mgt1 mutant growth inhibition, stronger effect = higher value
In short: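 Growth inhibition relative to vehicle controls was scored for the mgt1 yeast strain after compound exposure.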

[4] = NCI Yeast Anticancer Drug Screen. Data for the rad50 strain (AID 155);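 note: 0% = growth of vehicle-only cultures of the same strain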; settings: S. cerevisiae rad50 strain growth inhibition, stronger effect = higher value
In short: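 Genetically altered yeast (DNA repair pathway); compound treatment; growth inhibition vs vehicle ctrl.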

[5] = NCI Yeast Anticancer Drug Screen. Data for the mec2-1 strain (AID 157); settings: S. cerevisiae mec2-1 strain, stronger effect = higher value
In short: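 Growth inhibition is read against vehicle-treated controls after compound exposure of the mec2-1 yeast strain, which is defective in DNA damage repair or cell cycle control.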

[6] = NCI Yeast Anticancer Drug Screen. Data for the rad14 strain (AID 159);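 note: 0% = growth of vehicle-treated control cultures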; settings: S. cerevisiae rad14 strain growth inhibition, stronger effect = higher value
In short: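 Test compounds were applied to a repair-deficient yeast strain. Its growth was then compared with that of cultures given vehicle alone, and inhibition was expressed relative to those controls.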

[7] = NCI Yeast Anticancer Drug Screen. Data for the sgs1 mgt1 strain (AID 161);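 note: 0% = growth of cultures given vehicle only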; settings: S. cerevisiae sgs1 mgt1 strain, stronger effect = higher value
In short: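 Percent growth inhibition was derived by comparing compound-exposed mutant yeast with vehicle-exposed cultures. The strain carries alterations in DNA damage repair.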

[8] = NCI Yeast Anticancer Drug Screen. Data for the CLN2oe strain (AID 163);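 note: 0% = growth of vehicle-only control cultures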; settings: S. cerevisiae CLN2oe strain, stronger effect = higher value
In short: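 Compound-treated yeast; growth vs vehicle ctrl = % inhibition. Genetically altered strain (cell-cycle control).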

[9] = NCI Yeast Anticancer Drug Screen. Data for the cln2 rad14 strain (AID 165);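 note: 0% = growth equal to vehicle treated cultures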; settings: S. cerevisiae cln2 rad14 strain, stronger effect = higher value
In short: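 Growth inhibition, relative to vehicle-treated controls, is the read-out. The test organism is a yeast strain with defined genetic alterations, cln2 rad14.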

[10] = NCI Yeast Anticancer Drug Screen. Data for the bub3 strain (AID 167); settings: S. cerevisiae bub3 mutant strain, stronger effect = higher value
In short: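 Yeast carrying a defined mutation is treated with each compound, and growth is compared with that of vehicle-exposed cells to give inhibition.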

[11] = NCI Yeast Anticancer Drug Screen. Data for the wt2 strain (AID 169);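 note: 0% = growth of vehicle-treated yeast cultures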; settings: S. cerevisiae wt2 strain growth inhibition, stronger effect = higher value
In short: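 Compound exposure of yeast; growth compared with vehicle controls; inhibition reported.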

[12] = NCI Yeast Anticancer Drug Screen. Data for the mlh1 strain (AID 171);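 note: 0% = growth of vehicle-treated control cultures of the same strain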; settings: S. cerevisiae mlh1 strain growth inhibition, stronger effect = higher value
In short: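 Compounds are applied to a genetically altered yeast strain, and its growth is compared with that of vehicle-treated cultures to give percent inhibition.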

[13] = NCI Yeast Anticancer Drug Screen. Data for the sgs1 strain (AID 173);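 note: 0% = growth of vehicle-only control cultures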; settings: S. cerevisiae sgs1 mutant, stronger effect = higher value
In short: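 Compounds applied to genetically altered yeast; growth compared with vehicle-treated cultures to give % inhibition.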

[14] = NCI Yeast Anticancer Drug Screen. Data for the mlh1 rad18 strain (AID 175); settings: S. cerevisiae mlh1 rad18 strain growth inhibition, stronger effect = higher value
In short: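 Cells of a genetically altered yeast strain, deficient in DNA damage repair, were treated with compound. Their growth was then compared with that of vehicle-treated cultures to give inhibition.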

[15] = NCI Yeast Anticancer Drug Screen. Data for the rad18 strain (AID 177); settings: S. cerevisiae rad18 mutant growth inhibition, stronger effect = higher value
In short: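 Compounds are applied to a repair-deficient yeast strain, and growth is compared with that of vehicle-treated cultures to give percent inhibition.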

[16] = at 5.0 µM (retest, dose inferred, filed as 0.5)
[17] = at 50.0 µM (retest, dose inferred, filed as 5.0)

Measured: growth inhibition

CCC(=O)OC1CCn2c1nc1c2C(=O)C(C)=C(N2CC2)C1=O (stereo not drawn)
inactive: [1]; at 1.2 µM -5% | [1]; at 3.7 µM 26% | [1]; at 11.0 µM 17% | [1]; at 33.0 µM 41% | [2]; at 1.2 µM 4% | [2]; at 3.7 µM -7% | [2]; at 11.0 µM -11% | [2]; at 33.0 µM -8% | [2]; at 100.0 µM 2% | [3]; at 1.2 µM 7% | [3]; at 3.7 µM -7% | [3]; at 11.0 µM -1% | [3]; at 33.0 µM 6% | [3]; at 100.0 µM 16% | [4]; at 1.2 µM 18% | [4]; at 3.7 µM -3% | [4]; [16] 48% | [4]; at 11.0 µM 18% | [4]; at 33.0 µM 34% | [4]; at 50.0 µM 55.8% | [5]; at 1.2 µM -7% | [5]; at 3.7 µM -2% | [5]; [16] 38% | [5]; at 11.0 µM 6% | [5]; at 33.0 µM 20% | [5]; [17] 64% | [5]; at 100.0 µM 64% | [6]; at 1.2 µM 8% | [6]; at 3.7 µM 7% | [6]; at 11.0 µM 14% | [6]; at 33.0 µM 38% | [7]; [16] 20% | [7]; [17] 66% | [8]; at 1.2 µM -41% | [8]; at 3.7 µM -44% | [8]; at 11.0 µM -43% | [8]; at 33.0 µM -39% | [8]; at 100.0 µM -19% | [9]; [16] 14% | [9]; [17] 54% | [9]; at 50.0 µM 57.6% | [10]; at 1.2 µM 9% | [10]; at 3.7 µM -3% | [10]; [16] -24% | [10]; at 11.0 µM -9% | [10]; at 33.0 µM -14% | [10]; [17] -11% | [10]; at 50.0 µM -7.05% | [10]; at 100.0 µM 13% | [11]; at 1.2 µM -30% | [11]; at 3.7 µM -35% | [11]; at 11.0 µM -29% | [11]; at 33.0 µM -19% | [11]; at 100.0 µM 16% | [12]; at 1.2 µM 5% | [12]; at 3.7 µM 24% | [12]; at 11.0 µM -11% | [12]; at 33.0 µM -10% | [12]; at 100.0 µM 24% | [13]; at 1.2 µM 14% | [13]; at 3.7 µM 30% | [13]; at 11.0 µM 37% | [13]; at 33.0 µM 55% | [14]; [16] 45% | [14]; at 50.0 µM 69% | [15]; at 1.2 µM 60%
active: [1]; at 100.0 µM 82% | [4]; [17] 87% | [4]; at 100.0 µM 78% | [5]; at 50.0 µM 70.4% | [6]; at 100.0 µM 79% | [7]; at 50.0 µM 71.4% | [13]; at 100.0 µM 80% | [14]; [17] 73% | [15]; at 3.7 µM 75% | [15]; at 11.0 µM 87% | [15]; at 33.0 µM 90% | [15]; at 100.0 µM 91%
